TDP43 rescue: TDP-43 toxicity inhibition in yeast. TDP-43 expressing yeast growth rescue, BacTiter-Glo, 24 h. Potency, µM (doses to about 46.1 µM), most hits filed as activators. 410,000 compounds, 1.8% hits; note: nearly all actives have a fitted effect of over 50% in size
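Growth rescue of TDP-43-toxic yeast measured as ATP luminescence (BacTiter-Glo). Cells grown to mid-log in raffinose, induced in galactose at OD600=0.02, exposed to compound 24 hr at 30 deg C.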
Mito fusion yeast: inhibitors of mitochondrial division or activators of mitochondrial fusion; S. cerevisiae fusion-defective mutant growth rescue, CellTiterGlo 48 h; Potency, µM (doses to about 46.1 µM), usual class: activators; 320,000 compounds, 0.23% hits; AID 485298; note: nearly all actives have a fitted effect of over 45% in size
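S. cerevisiae fusion-defective temperature-sensitive mutants (e.g. fzo1-1, mgm1-5) grown 48 h at 37C in YPEG (ethanol/glycerol non-fermentable) medium with 23 nl compound per well; growth rescue read as CellTiterGlo luminescence.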
FUS suppressor: FUS proteinopathy suppression in yeast. 390,000 compounds, 0.24% hits. Potency, µM (doses to about 76.6 µM), most hits filed as activators. S. cerevisiae FUS-expressing, growth rescue, OD600, 24 h; note: nearly all actives have a fitted effect of over 55% in size
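Toxicity suppression screen in FUS-yeast. Cells induced with 2% galactose, starting OD 0.005, treated 24hr at 30C with compounds at multiple final concentrations; growth by OD600.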
aSyn yeast inh: inhibitors of alpha-synuclein toxicity in yeast; AID 652106; Yeast expressing alpha-synuclein, growth rescue, BacTiter-Glo, 24 h; Potency, µM (doses to about 46.1 µM), usual class: activators; 370,000 compounds, 0.14% hits; note: nearly all actives have a fitted effect of over 65% in size
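Readout is rescue of growth in alpha-synuclein-expressing yeast, so inhibitors of toxicity appear as activators. Growth after 24 hr at 30 deg C in galactose medium is quantified by luminescence.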
Abeta rescue: A-beta toxicity reversal in yeast; Potency, µM (series often up to 46.1 µM), hits mostly activators; 410,000 compounds, 0.063% hits; yeast expressing A-beta42, growth rescue, OD600, 48 h; response scale: 0% DMSO, 100% iron-clioquinol control; note: nearly all actives have a fitted effect of over 55% in size
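Yeast A-beta toxicity model in growth medium with pinned compounds, 48 h at 30 C; growth read as absorbance at 600 nm. Normalized to FeCl3/clioquinol equimolar mix (positive) and DMSO (negative).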
Numbers stand for hits; i = inactive; ? = inconclusive; nt = no result shown; ! = a repeat was not active; [ ] = another dose, or the depositor's remark. Only some compounds are listed: those with a hit (about 2.2% of all), similar ones and a draw of the others. Calls come from the whole dose curve; as a rule, active = well fitted curve in the direction sought with a large enough effect; inconclusive = small, poorly fitted or top-dose-only effect, or another doubt; inactive = no such curve, though single readings can be large; an effect the other way counts as inactive or inconclusive.

SMILES | TDP43 rescue | Mito fusion yeast | FUS suppressor | aSyn yeast inh | Abeta rescue
O=C1C=C(c2cccc(CO)c2)C[C@@H](c2ccc3c(c2)OCO3)C1 | 20µM | i | i | i | i
CNc1oc(-c2ccc(F)cc2)nc1S(=O)(=O)c1ccccc1 | i | i | i | i | i
CSc1nc2ccc(NS(=O)(=O)c3cccc(Cl)c3Cl)cc2s1 | 32µM | 35µM | ? | i | i
CC(=O)Nc1nc2c(s1)CCc1ccccc1-2 | i | i | i | i | nt
O=C(NCc1ccccc1)c1cccn1-c1nnc(N2CCCCC2)s1 | i | nt | i | nt | i
CC(=O)N1CC2(CC(c3ccccc3C(F)(F)F)=NO2)CN1c1ccc(Cl)cc1 (configuration not stated) | i | nt | ? | 12.6µM | i
COc1ccc(NC(=O)C2(C)CCN2C(=O)c2ccccc2CCc2ccccc2)cc1OC (configuration not stated) | 17.8µM | nt | ? | i | i
O=C1CCC(=O)N1c1ccc(NCc2ccccc2Cl)c([N+](=O)[O-])c1 | 22µM | i | i | i | i
O=C(/C=C\c1ccc(-c2ccccc2)o1)c1ccccc1 | i | i | i | i | i
C=CCNC(=O)N1CCCC(N2CCN(c3ccccc3OC)CC2)C1 (configuration not stated) | i | i | i | i | i
COC(C/C=C/C(=O)COCc1ccccc1)OC | 13µM | i | i | i | i
Cc1[nH]c(-c2ccc(F)cc2)cc1C(=O)N1CCN(c2ccc(Cl)cc2)CC1 | 15.8µM | i | i | ? | i
C[C@@H]1CN([C@H](C)CO)C(=O)CCCn2nncc2CO[C@H]1CN(C)C(=O)NC1CCCCC1 | i | nt | i | i | i
Fc1ccc(-c2nn(-c3ccc(Cl)cc3)c3c2cnc2ccc(F)cc23)cc1 | i | nt | i | nt | i
Cn1c(N2CCOCC2)nc2c1c(=O)n(Cc1ccc(Cl)cc1)c(=O)n2C | i | nt | i | i | i
Cc1cccc(Nc2nnc(SCC(=O)Nc3ccccc3[N+](=O)[O-])s2)c1C | 13µM | i | nt | i | i
COc1cc2c(NC3CCN(C)CC3)nc(N3CCCCC3)nc2cc1OCCOCCN1CCCC1 | nt | nt | nt | i | nt
Cc1cccc(C(=O)NC(=S)N2CCc3ccccc3C2)c1 | 20µM | i | i | i | ?
CCCCOc1ccc(C(=O)NNC(=S)NC(=O)CC)cc1 | ? | i | i | i | i
COc1cccc(OC)c1-c1nn2c(-c3ccccc3Cl)nnc2s1 | 15.8µM | i | ? | i | i
COc1cc(F)c(S(=O)(=O)N2CCCN(S(=O)(=O)c3cccc(N)c3)CC2)c(F)c1 | nt | nt | i | nt | nt
COc1ccccc1C(=O)Nc1nsc(-c2ccccc2)n1 | 13µM | i | i | i | i
Cc1nc(-c2ccccn2)nc(SCC(=O)c2ccccc2)c1Cl | 17.8µM | i | i | i | i
O=C(Cc1ccccc1)Nc1ncccn1 | i | i | i | i | i
c1ccc(Nc2c(-c3c[nH]c4ccccc34)nc3ccccn23)cc1 | i | nt | i | nt | i
SMILES | TDP43 rescue | Mito fusion yeast | FUS suppressor | aSyn yeast inh | Abeta rescue
C[C@]12CC[C@@H]3c4ccc(O)cc4CC[C@H]3[C@@H]1CCC2=O | 4.47µM | 5.8µM! | i | i | i
CC(=O)c1ccc(NC(=O)Cn2c(=O)oc3cc(S(=O)(=O)N4CCCCC4)ccc32)cc1 | i | nt | i | nt | i
COc1ccc(-c2cc3nc(NCC4CCCCC4)n(C)c(=O)c3s2)cc1OC | 20µM | nt | i | i | 22µM
Cc1ccccc1OCC(=O)Nc1cc(C)c(O)c(-c2nc3ccccc3o2)c1 | nt | nt | nt | i | nt
COc1ccccc1N1CCN(C(=O)COc2ccc(Cl)cc2Br)CC1 | 14µM | i | i | 28µM | i
O=C(NCC(F)(F)F)c1cc2c(c(-c3cccc(-c4ccccc4F)c3)n1)[C@H](CCO)N(C(=O)CC1CC1)C2 | i | nt | ? | i | i
Clc1cccc(N2CCN(c3ncnc4c3nc3n4CCCCC3)CC2)c1 | 17.8µM | nt | ? | nt | i
COc1ccc(N2CCN(C(=O)CSc3c4c(nc5ccc(Cl)cc35)CCCC4)CC2)cc1 | 32µM | nt | ? | nt | i
Cc1cnc(NC(=O)CSc2nc3ccccc3s2)s1 | 14µM | i | i | i | i
O=C(Nc1ccccc1)c1ccccc1Oc1ccc(C(F)(F)F)cc1[N+](=O)[O-] | 20µM | ? | i | i | i
COc1ccc(-n2nc([N+](=O)[O-])c(=NCCc3ccccc3)n2O)cc1 | 13µM | i | nt | i | i
Cc1ccc(-c2csc(NC(=O)c3ccco3)n2)cc1C | i[1.82 µM] | i | i | i | i
Cc1c(NC(=O)/C(C#N)=C/c2ccc(-c3ccc(Cl)cc3)o2)c(=O)n(-c2ccccc2)n1C | 31.6µM | i | ? | i | i
COC(=O)c1ccccc1NC(=O)CN1C(=O)COc2ccccc21 | i | nt | i | i | i
CCC(=O)N1CCN(c2ccc(Cl)cc2NC(=O)c2ccc3c(c2)OCCO3)CC1 | 25.1µM | i | ? | i | i
CC(C)OC(=O)NCCOC(=O)Nc1cccc(Cl)c1 | ? | i | i | i | i
Nc1cc(=O)[nH]c(SCC(=O)Nc2ccc(N3CCOCC3)cc2)n1 | i | nt | i | i | i
COCCn1c(C)cc(C(=O)CSc2nnc(-c3cccnc3)n2-c2ccccc2F)c1C | i | i | 20µM | nt | i
COc1ccc(S(=O)(=O)N2CCCCCC2)cc1C(=O)OCC(=O)NC1CCS(=O)(=O)C1 (configuration not stated) | i | nt | i | i | i
CCOc1cc(/C=N/Nc2nc3ccccc3[nH]2)cc(Br)c1OCC(=O)N(C)C | i | i | i | i | i
COc1ccccc1N(O)C1CC(=O)N(c2ccc(Br)cc2)C1=O (configuration not stated) | 28µM | i | ? | i | i
O=C(Nc1ccc2c(c1)OCO2)c1cc(C2CCCCN2S(=O)(=O)c2cccs2)on1 (configuration not stated) | i | nt | i | i | i
Cc1c(CCNC(=O)c2ccco2)sc2nc(-c3ccc(F)cc3)nn12 | ? | nt | i | nt | i
O=C(Cn1c(=O)nc(-c2ccccc2)c2ccccc21)NCCc1ccccc1 | i | nt | i | nt | i
CN(C)S(=O)(=O)c1ccc(NC(=O)CSc2nc3ccccc3n2-c2ccccc2)cc1 | i | i | 6.3µM | i | i
SMILES | TDP43 rescue | Mito fusion yeast | FUS suppressor | aSyn yeast inh | Abeta rescue
Cc1cc(NC(=O)CSc2nnc(-c3ccco3)n2C)no1 | i | i | i | i | i
O=C(Nc1cccc(OC(=O)c2ccc(Br)o2)c1)c1ccccc1 | 22.4µM | ? | i | i | i
O=C(CN1C(=O)NC2(CCCC2)C1=O)Nc1cccc(Cl)c1 | i | i | i | i | i
COc1ccc(-c2nnc(-c3cccnc3)o2)cc1 | 22µM | i | i | i | i
O=C(NC(=S)N1CCN(c2ccc([N+](=O)[O-])cc2Cl)CC1)c1ccco1 | i | ? | nt | i | i
COc1cccc(C(=O)NCC2(c3ccc(OC)c(OC)c3)CCCC2)c1 | i | i | i | i | i

Bioassay records (PubChem)
